The list is not random: actives were taken first. Their share in the collection is about 3.9%.
PHOSPHO1 inh = PHOSPHO1 (human) inhibition; Q8TCT1; actives 1.1% (n = 290,000); AID 1565; inhibition, % at 13.3 µM; recombinant PHOSPHO1, absorbance phosphatase assay; in the data active = inhibition above about 60%
Target sequence (Q8TCT1 whole entry, looked up): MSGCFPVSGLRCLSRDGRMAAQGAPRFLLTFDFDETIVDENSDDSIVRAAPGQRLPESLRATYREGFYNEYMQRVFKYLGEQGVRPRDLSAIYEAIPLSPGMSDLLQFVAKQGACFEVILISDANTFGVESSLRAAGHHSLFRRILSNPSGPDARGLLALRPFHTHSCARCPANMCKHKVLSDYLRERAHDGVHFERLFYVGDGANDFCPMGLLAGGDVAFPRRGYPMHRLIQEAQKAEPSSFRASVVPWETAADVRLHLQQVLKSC
SKKanGAS inh = inhibitors of SKKanGAS S. pyogenes growth in kanamycin (SK-promoter or general growth effect); actives 1.3% (n = 300,000); inhibition, % at 7.5 µM; AID 1662; BacTiter-Glo, 6 h;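 active = mean replicate score, as percent of positive control median, at least 50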;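 note: strain carries kanamycin resistance gene driven by streptokinase promoter and grows in 40 µg/ml kanamycin; loss of luminescence reflects streptokinase promoter inhibition or plain growth inhibition; 0% = median of DMSO wells and 100% = positive control at its reference dose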
Platelet DG rel = platelet dense granule release activity; inhibition, %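 (compounds screened at 7.5 µM in platelet-rich plasma)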; AID 1663; human platelet-rich plasma, SFLLRN dense granule ATP release, luminescence; actives 0.22% (n = 300,000);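 active = mean replicate score, as percent of positive control, at or above 50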
Rtt109 HAT inh = inhibitors of Candida albicans Rtt109/Vps75 histone acetyltransferase. purified Rtt109/Vps75, ThioGlo CoA-SH fluorescence, 4 h. Q5AAJ8. actives 0.16% (n = 330,000). inhibition, % at 34.9 µM;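 active = inhibition of at least 50% in every replicate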
WT yeast gro inh = growth inhibition of WT yeast, mitochondrial fusion screen | mitochondrial fusion phenotypic screen, WT strain | inhibition, % at 10 µM | actives 2.1% (n = 190,000) | AID 1362; in the data active = inhibition above about 58%; tested in S. cerevisiae
TPT1 inh = inhibitors of Candida albicans tRNA 2'-phosphotransferase TPT1; recombinant caTPT1, FP RNA substrate dephosphorylation; inhibition, % at 5 µM; actives 0.81% (n = 300,000); AID 1962;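 active = inhibition above the mean of all tested compounds plus 3 SD, set per screening campaign, cut at about 24% in these data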;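 note: plate controls were DMSO alone for no effect and ferristatin control at 100 nM for full effect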
* marks the source's active call; other numbers are inactive results; x = not tested or not shown.

SMILES	PHOSPHO1 inh	SKKanGAS inh	Platelet DG rel	Rtt109 HAT inh	WT yeast gro inh	TPT1 inh
Cc1ccc(N(C)C(=O)C2CCCN2S(=O)(=O)c2cccc3nsnc23)cc1 (centres undefined)	13	-10	-7	-5	x	1
Cc1ccc(CN2CCN(/N=C/c3cc([N+](=O)[O-])ccc3Cl)CC2)cc1	6	-1	-1	9	28	2
Clc1cccc(NCc2nnc(SCc3ccc(Cl)cc3Cl)o2)c1	-9	39	-27	-7	62*	-6
COc1ccc2c(c1)c(/C=N/Nc1nc3ccccc3[nH]1)c(C)n2C	20	71*	0	9	x	-1
COc1cc(C(=O)NNC(=S)NC(=O)/C=C/c2ccccc2)cc(OC)c1OC	87*	93*	-10	34	x	-2
COc1ccc(-c2cn[nH]c2-c2ccc(OCc3ccc([N+](=O)[O-])cc3)cc2O)cc1	-1	16	-5	9	68*	-2
Cc1cc(C)c2nc(NNC(=O)c3ccc(S(=O)(=O)N4CC(C)CC(C)C4)cc3)sc2c1 (centres undefined)	-16	82*	-1	0	11	-1
CC1=NN(C(N)=S)C(=O)C1N=Nc1ccc(C)cc1C (centres undefined)	18	4	-21	x	70*	6
CC1(CC(=O)N/N=C/c2ccc(OCc3ccc(Cl)cc3Cl)cc2)OCCCO1	49	12	0	4	77*	-4
CN(C(=O)C1CC1)C1CCS(=O)(=O)C1 (centres undefined)	x	-2	1	-1	x	0
COc1cc(OC)c(OC)cc1/C=N/Nc1nc2ccccc2[nH]1	41	-7	18	3	x	1
COc1nc(SC)nc(Cl)c1Cc1ccc(OC(C)C)cc1	3	1	-4	-2	59*	1
O=S(=O)(Nc1cc(Sc2cccc3cccnc23)c(O)c2ccccc12)c1ccc(F)cc1	7	87*	-2	x	50	0
Cc1cc(OCCCn2ccnc2)cc(C)c1Cl	-14	2	-1	5	66*	-1
COc1cc(Cc2cc(N)nc(N)n2)cc(OC)c1OC	x	71*	-4	-3	x	-3
CSc1ccc(Cl)c(C(=O)N(C)CC(=O)Nc2ccc(N3CCOCC3)cc2)c1	x	-3	-7	4	x	-4
COc1cc(/C=N/NC(=O)CC2(C)OCCCO2)ccc1OCc1ccc(Cl)cc1Cl	2	-1	-5	-7	23	1
CCOC(=O)c1c(C)[nH]c(C)c1C(=O)COC(=O)/C=C/c1ccc(Cl)cc1	29	-2	1	-3	74*	4
Cc1cc(-c2sccc2C)nc(-n2cccc2)n1	24	6	-4	x	68*	-2
CC(C)COc1ccc(-c2nn(-c3ccccc3)cc2/C=C2/SC(=S)N(CC(=O)O)C2=O)cc1	35	72*	0	-2	x	2
Clc1ccc(-c2n[nH]c3c2CCC3)c(Cl)c1	-4	96*	5	0	68*	-1
N#Cc1ccccc1/C=N/Nc1nc(-c2ccccc2)c2cc(Br)ccc2n1	46	0	2	1	-8	2
Cc1c(C(=O)NN2CCN(C)CC2)cccc1[N+](=O)[O-]	60*	-10	-7	1	7	-3
O=C(NN1C(=O)NC2(CCCCC2)C1=O)c1cccs1	x	x	x	-1	x	x
C=C1C(=O)C23C(O)C1CCC2C12CCCC(C)(COC(C)=O)C1C(O)C3(O)OC2 (centres undefined)	x	x	x	1	x	x
SMILES	PHOSPHO1 inh	SKKanGAS inh	Platelet DG rel	Rtt109 HAT inh	WT yeast gro inh	TPT1 inh
N/C(Cc1ccc([N+](=O)[O-])cc1)=N\OC(=O)c1ccccc1Br	-7	1	2	2	-37	-4
COc1ccccc1C(=O)Nc1nc2ccccc2[nH]1	31	90*	57*	-16	x	-1
O=C(Cc1cc(=O)oc2cc(O)ccc12)NC(Cc1ccc(Cl)cc1)C(=O)O (centres undefined)	44	-2	0	x	x	-2
CSCSC1=C(C#N)C(c2ccccc2Cl)C(C(C)=O)=C(C)N1 (centres undefined)	93*	1	-4	x	12	1
CCCN1CCN(S(=O)(=O)c2ccc3c(c2)CCC(=O)N3)CC1	x	x	x	-10	x	x
Cc1cc(OCC(=O)c2cccc(C(F)(F)F)c2)n2cnnc2n1	7	-4	-12	-1	x	-4
N/C(Cc1ccccc1)=N\OC(=O)c1cccc2ccccc12	-6	4	5	1	81*	2
Cn1cc(C(=O)c2ccc(Cl)cc2Cl)cc1C(=O)N/N=C(\N)COc1ccc(Cl)cc1	48	25	-24	x	x	-5
CCCOc1ccc(Cc2c(Cl)nc(SC)nc2N(C)C)cc1	-1	64*	-2	-1	64*	2
Cc1c(CCCl)c(Cl)n2c(nc3ccccc32)c1C#N	x	x	x	-9	x	x
Cn1c(=O)n(C)c2cc([N+](=O)[O-])c(N3CCN(C(=O)c4ccc(Cl)cc4)CC3)cc21	8	6	-2	9	-5	3
CN(C)CCCn1cnc2c1c(=O)[nH]c(=O)n2Cc1ccccc1	6	2	3	0	x	2
CCOC(=O)c1c(N)sc(N)c1C(=O)OCC	-3	-6	-13	23	-11	1
Cc1ccccc1NC(=S)NC(=O)CCc1ccccc1	-41	-6	-6	6	12	-2
CCOc1ncccc1C(=O)Nc1ccc(S(=O)(=O)N2CC(C)CC(C)C2)cc1 (centres undefined)	x	x	x	4	x	x
Cc1cc(C)c2c(C(C)(C)C)nn(-c3ccccc3)c2n1	31	60*	-9	0	x	-6
COc1ccc(CNC(=O)COC(=O)c2c(NC(C)=O)sc(C)c2C)cc1	x	x	x	-18	x	x
CC12CC(c3ccccc3O1)N(C(=O)c1ccco1)C(=S)N2c1ccc(F)cc1 (centres undefined)	71*	-3	1	2	25	-3
O=C(Nc1cccc(Cl)c1)Nc1ccccc1C(=O)O	8	6	75*	30	x	0
Cc1ccc2cc(/C=N/NC(=O)c3ccc(F)cc3)c(Cl)nc2c1	9	0	4	-39	3	2
Nc1cccc(Nc2ccccc2)c1	39	1	3	3	-3	3
CC(C)C(=O)N(c1cc2sc(=O)oc2c2ccccc12)S(=O)(=O)c1cccs1	92*	7	-2	6	92*	3
CC(C)C[C@H]1CNC(=S)N1CC1CCN(CCC23CC4CC(CC(C4)C2)C3)CC1	x	x	x	4	x	x
O=C(CS(=O)(=O)c1ccccc1)NCc1ccc(Cl)cc1	-2	0	-5	-22	x	0
CCOC(=O)C1=C(C)N=C2SC(C(=O)OC)=CC(=O)N2C1c1ccc(OC)cc1 (centres undefined)	-1	1	18	1	84*	1
